Nrf2 activator = qHTS of Nrf2 Activators; Potency, µM (titrated, usually from 46.1 µM), actives largely listed as activators; 410,000 tested, 0.31% active; AREc32 ARE-luciferase reporter (MCF7-derived line), luminescence, 24 h; AID 624171, 2012; note: nearly all actives have a fitted effect of over 65% in size
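Cells of the AREc32 ARE-luciferase line are plated in OPTI-MEM containing 5% FBS and left overnight at 37 deg C. Compounds are pinned in, incubation continues 24 hr, and firefly luciferase signal is then measured.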
HepG2 viability = qHTS for Inhibitors of TGF-b: Cytotox Counterscreen; Potency, µM (top dose mostly 46.1 µM), usual class: cytotoxic; HepG2 CAGA-GFP viability, ATP luminescence, 18 h; 410,000 tested, 0.76% active
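CellTiter-Glo luminescence gave cytotoxicity after 18 hours at 37 degrees C. The cells were HepG2 CAGA-GFP in 1% FBS DMEM, stimulated with 500 pg/mL TGF-beta after compound addition. %Activity was normalised to no-cell wells (complete cell-killing) and DMSO (no toxicity), and curves were fitted and classified.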
Nrf2 inh = Nrf2 qHTS screen for inhibitors; A549 ARE-Fluc reporter, luciferase luminescence, 18-24 h; Potency, µM (series often up to 46 µM), usual class: inhibitors; 360,000 tested, 2.1% active; AID 504444, 2011; note: nearly all actives have a fitted effect of over 60% in size
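A549 ARE_Fluc cells (5000/well, 5% FBS OPTI-MEM) pre-incubated 2 h, then treated with compounds 18-24 h at 37C/5% CO2 in concentration-response. CellTiter-Fluor viability read first; BugLite luciferase luminescence after 15 min at room temperature gives Nrf2 activity.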
TGFb SMAD3 inh = qHTS for Inhibitors of TGF-b. 410,000 tested, 1.2% active. HepG2 CAGA-GFP TGF-b/SMAD3 reporter, GFP fluorescence, 18 h; TGF-beta stimulated, 500 pg/mL final. Potency, µM (titrated, usually from 46.1 µM), hits mostly inhibitors; note: nearly all actives have a fitted effect of over 65% in size
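GFP signal (ex488/em500-530) from TGF-beta-stimulated HEPG2 CAGA-GFP cells, 500 pg/mL final, 18 h at 37 degrees C in DMEM plus 1% FBS, normalized to unstimulated and DMSO-stimulated controls.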
A549 viability = Nrf2 qHTS screen for inhibitors: counterscreen for cytotoxicity | A549 ARE-Fluc cells, CellTiter-Fluor viability, 18-24 h | Potency, µM (highest dose often 46 µM), usual class: inhibitors | 390,000 tested, 0.16% active
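A549 ARE_Fluc cells in 5% FBS OPTI-MEM were exposed to compounds in concentration-response for 18-24 h at 37 deg C. Viability was read by CellTiter-Fluor fluorescence (Ex 405/Em 525) after 30 min, before the luciferase read.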
Numbers stand for hits; - = inactive; ? = inconclusive; . = not tested or not shown; ! = not active in a repeat; [ ] = another dose, or the depositor's remark. Most compounds without a hit are left out; they make up all but 3.6% or so of the library. Calls come from the whole dose curve; as a rule, active = well fitted curve in the direction sought with a large enough effect; inconclusive = small, poorly fitted or top-dose-only effect, or another doubt; inactive = no such curve, though single readings can be large; an effect the other way counts as inactive or inconclusive.

SMILES	Nrf2 activator	HepG2 viability	Nrf2 inh	TGFb SMAD3 inh	A549 viability
COc1ccc(-c2cc(N)n(S(=O)(=O)c3ccc(F)cc3)n2)cc1OC	-	-	16.4µM	?	-
COc1cccc(C(=O)NCC(=O)OCC(=O)Nc2ncc(Cl)cc2Cl)c1	-	10µM	-	-	-
CCCNC(=O)C1(C)CCN(CCC(=O)c2ccc(Br)cc2)C1 (configuration not stated)	-[9.22 µM]	-	.	?	.
CCCCOC(=O)/C=C/c1c(C)[nH]c(=O)[nH]c1=O	-	-	-	-	-
O=S(=O)(c1ccc(Br)cc1)c1cnc2ccccc2n1	-	-	-	-	-
Cc1ccc(NC(=O)c2nc[nH]c2C(=O)N[C@H](C)c2ccccc2)cc1	-	-	?	?	-
O=C(Nc1ccccc1F)c1ccc(Cn2nc(N3CCN(c4ccccc4)CC3)ccc2=O)o1	-	-	21µM	?	-
O=C1OC(N2C(=O)CC[C@H]2C(=O)NCC2CCCO2)c2ccccc21 (some centres not stated)	-	-	-	-	-
Clc1cccc(-c2nc3ccc(Cl)cn3c2Cc2ccsc2)c1	-	-	.	16µM	.
COc1ccc(OC)c2nc3c(C(=O)NCCN(C)C)cccc3nc12	-	-	5.8µM	?	16.4µM
Cc1cccc(C)c1N=C1C(=O)Nc2ccccc21	-	-	18.4µM	-	-
COc1ccccc1-n1c(SCC(=O)NC(C)(C)C)nnc1-c1ccco1	-	-	-	-	-
COc1ccccc1Nc1nn2c(=O)c3ccc(C(=O)NCc4ccc(F)cc4)cc3nc2s1	-	3.98µM	?	3.16µM	?
N#C/C(=C\C=C\c1ccccc1[N+](=O)[O-])c1nc(-c2ccc3c(c2)OCO3)cs1	-	-	-	-	-
Cc1ccc(NC(=O)C2CC(=O)N(C(C)c3ccccc3)C2)cc1 (configuration not stated)	-	-	-	-	-
CCOC(=O)c1ccc(N2C(=O)c3[nH]nc(-c4ccccc4)c3C2c2ccc(CC)cc2)cc1 (configuration not stated)	-	11µM	18µM	11µM	?
Cn1c(=O)n(C)c2cc([N+](=O)[O-])c(N3CCN(C(=O)c4cccc(F)c4)CC3)cc21	-	-	9.2µM	-	-
O=C(N/N=C/c1ccccn1)c1cc(-c2ccc(Br)cc2)nc2ccccc12	-	-	13µM	?	?
CCOc1ccc(/C=C/C2=Cc3c(sc(NC(=O)CSc4n[nH]c(N)n4)c3C#N)C(C)(C)C2)cc1	?	20µM	?	-	?
COC(=O)c1scc(C)c1NC(=O)c1ccccc1F	13µM	-	?	-	-
COc1ccccc1NC(=O)Nc1nc(C(N)CCc2ccccc2)cs1 (configuration not stated)	-[9.22 µM]	10µM	.	11.2µM	.
O=C(Nc1ccccc1O)c1cccc(NC(=O)c2ccco2)c1	7.9µM	-	-	-	-
Cc1c(NC(=O)CSc2ncnc3c2cnn3-c2ccccc2)c(=O)n(-c2ccccc2)n1C	-	-	-	?	-
Cc1cccc(Oc2ncccc2[N+](=O)[O-])c1C	-	-	-	-	-
CCOC(=O)c1cccc(NC(=O)c2cc3cc4cc(OC)ccc4nc3s2)c1	-	-	23µM	-	?
SMILES	Nrf2 activator	HepG2 viability	Nrf2 inh	TGFb SMAD3 inh	A549 viability
Cc1[nH]c2ccccc2c1/C=N/NC(=S)NCc1ccccc1	-	-	-	13µM	-
COc1cccc(-n2nnnc2S(C)(=O)=O)c1	?	-	10µM	?	?
COc1cccc(CNCCSc2nnnn2C)c1OCc1ccc(Cl)cc1	-	-	?	18µM	-
COc1ccc2nc3cc(Cl)ccc3c(Nc3ccc(O)c(CN4CCN(C)CC4)c3)c2c1	?	-	-	11µM	?
COc1ccc(-c2noc(CCC(=O)NC3CCCC3)n2)cc1	-	-	?	-	-
Cc1onc(-c2ccccc2Cl)c1C(=O)N1CCOC12CCN(c1cccc(F)n1)CC2	-	-	-	-	-
CN=c1scc(-c2ccccc2F)n1/N=C/c1ccc[nH]1	-	-	?	-	-
CCOc1ccc(CN(C)CCc2ccccn2)cc1	-	-	?	-	-
Cc1ccc(Cn2c(SCc3ccc(C(=O)NC4CCCCC4)cc3)nc3ccncc32)cc1	-	-	21µM	?	-
c1coc(-c2cnc3ccccc3n2)c1	3.98µM	-	.	-	.
COc1ccc(CC(N)c2csc(NC(=O)CCc3ccccc3)n2)cc1 (configuration not stated)	-	-	.	?	.
COc1ccc(NC(=O)c2cc(S(=O)(=O)NCC3COc4ccccc4O3)ccc2F)cc1 (configuration not stated)	-	-	?	?	-
O=C(CNS(=O)(=O)c1ccc(Br)s1)NC1CCCc2ccccc21 (configuration not stated)	-	-	-	-	-
Cc1[nH]c2ccccc2c1C(c1c[nH]c2ccccc12)c1c(C)[nH]c2ccccc12	.	-	.	16µM	.
CC1(C)N=C(N)N=C(N)N1c1cccc(CC(=O)Nc2ccccc2)c1	-	-	.	-	.
Cc1cccc(C)c1NC(=O)CSc1nnc(C)c(=O)[nH]1	-	-	-	-	-
O=C(Nc1ccc(OC(F)F)cc1)c1ncc(Cl)c(Cl)c1Cl	7.1µM	-	-	-	-
COc1ccc(-c2c(C)nn(-c3ccccc3)c2NC(C)=O)cc1OC	-	-	-	-	-
O=C(NCc1ccco1)c1ccccc1NS(=O)(=O)c1ccc(Cl)s1	-	-	?	-	-
CC(=O)c1cccc(NC(=O)CCS(=O)(=O)c2ccc(Br)s2)c1	-	-	-	-	-
O=C(NC1CCCCC1)c1ccc2ccccc2c1	-	-	.	-	.
C[C@H](CO)N1C[C@H](C)[C@@H](CN(C)C(=O)Nc2ccccc2)Oc2c(NC(=O)Nc3ccc4c(c3)OCO4)cccc2C1=O	-	-	?	-	-
Cc1ccc(C(=O)Nc2cccc(C(F)(F)F)c2)cc1Nc1ccccn1	-	-	20.6µM	-	?
CSc1nnc(NC(=O)c2nc(S(=O)(=O)Cc3ccccc3F)ncc2Cl)s1	?	-	?	?	-
CC1C(=O)N2CCCc3cc(S(=O)(=O)NCCc4ccccc4)cc1c32 (configuration not stated)	-	-	16µM	-	-

Screening results as filed in PubChem.
